PubChem BioAssay AID1159580 (chemical genetic matrix, 2015)
Among all 5,500 compounds or so, about 2,000 (36%) were called active. Inconclusive results (about 18%) are left out. Cut-off read from the data, not from the text of the source: active = normalized growth mostly below about 0.91 (no sharp cut-off); inconclusive = no clear call, values can overlap the other calls; inactive = mostly above about 0.92. This is one part of the list.

Test: chemical genetic growth profiling, strain panel (AID 1159580);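 note: tested at 20 µM; growth read once vehicle control cultures reached saturation at 30 °C; 1 = growth at the plate median or of vehicle wells; lower values mean less growth of the strain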
Conditions: growth OD

Measured: normalized growth

CC(=O)O[C@@H]1CC2C(C)(C)[C@H](O)C[C@H](O)[C@]2(C)C2CC[C@@]3(C)[C@H](c4ccoc4)OC(=O)[C@H]4O[C@]43[C@@]21C (stereo not given in full)
inactive: S. cerevisiae deletion strains, locus YAL021C, strain ccr4, stronger effect = lower value 1.01 | S. cerevisiae deletion strains, locus YAL026C, strain drs2, stronger effect = lower value 0.993 | S. cerevisiae deletion strains, locus YAL030W, strain snc1, stronger effect = lower value 0.995 | S. cerevisiae deletion strains, locus YBL061C, strain skt5, stronger effect = lower value 0.988 | S. cerevisiae deletion strains, locus YBR009C, strain hhf1, stronger effect = lower value 0.974 | S. cerevisiae deletion strains, locus YBR021W, strain FUR4, stronger effect = lower value 0.959 | S. cerevisiae deletion strains, locus YBR023C, strain chs3, stronger effect = lower value 0.985 | S. cerevisiae deletion strains, locus YBR171W, strain sec66, stronger effect = lower value 0.986 | S. cerevisiae deletion strains, locus YBR229C, strain ROT2, stronger effect = lower value 0.952 | S. cerevisiae deletion strains, locus YBR231C, strain swc5, stronger effect = lower value 0.983 | S. cerevisiae deletion strains, locus YBR279W, strain paf1, stronger effect = lower value 0.988 | S. cerevisiae deletion strains, locus YCL011C, strain gbp2, stronger effect = lower value 0.984 | S. cerevisiae deletion strains, locus YCL016C, strain dcc1, stronger effect = lower value 0.996 | S. cerevisiae deletion strains, locus YCL029C, strain bik1, stronger effect = lower value 0.987 | S. cerevisiae deletion strains, locus YCL061C, strain MRC1, stronger effect = lower value 0.99 | S. cerevisiae deletion strains, locus YCL069W, strain vba3, stronger effect = lower value 0.989 | S. cerevisiae deletion strains, locus YCR088W, strain abp1, stronger effect = lower value 0.995 | S. cerevisiae deletion strains, locus YDL005C, strain med2, stronger effect = lower value 0.985 | S. cerevisiae deletion strains, locus YDL035C, strain GPR1, stronger effect = lower value 0.982 | S. cerevisiae deletion strains, locus YDL040C, strain nat1, stronger effect = lower value 0.984 | S. cerevisiae deletion strains, locus YDL074C, strain BRE1, stronger effect = lower value 0.987 | S. cerevisiae deletion strains, locus YDL101C, strain DUN1, stronger effect = lower value 1 | S. cerevisiae deletion strains, locus YDL185W, strain tfp1, stronger effect = lower value 0.981 | S. cerevisiae deletion strains, locus YDL192W, strain arf1, stronger effect = lower value 0.988 | S. cerevisiae deletion strains, locus YDR001C, strain nth1, stronger effect = lower value 0.979 | S. cerevisiae deletion strains, locus YDR069C, strain doa4, stronger effect = lower value 0.983 | S. cerevisiae deletion strains, locus YDR101C, strain arx1, stronger effect = lower value 0.957 | S. cerevisiae deletion strains, locus YDR137W, strain rgp1, stronger effect = lower value 1.03 | S. cerevisiae deletion strains, locus YDR159W, strain sac3, stronger effect = lower value 0.968 | S. cerevisiae deletion strains, locus YDR162C, strain NBP2, stronger effect = lower value 0.993 | S. cerevisiae deletion strains, locus YDR195W, strain ref2 0.935 | S. cerevisiae deletion strains, locus YDR297W, strain sur2, stronger effect = lower value 0.996 | S. cerevisiae deletion strains, locus YDR318W, strain mcm21, stronger effect = lower value 0.995 | S. cerevisiae deletion strains, locus YDR334W, strain swr1, stronger effect = lower value 0.99 | S. cerevisiae deletion strains, locus YDR335W, strain msn5, stronger effect = lower value 0.989 | S. cerevisiae deletion strains, locus YDR388W, stronger effect = lower value 0.994 | S. cerevisiae deletion strains, locus YDR392W, strain spt3, stronger effect = lower value 0.913 | S. cerevisiae deletion strains, locus YDR502C, strain sam2, stronger effect = lower value 1 | S. cerevisiae deletion strains, locus YEL003W, strain gim4, stronger effect = lower value 0.987 | S. cerevisiae deletion strains, locus YEL037C, strain rad23, stronger effect = lower value 0.987 | S. cerevisiae deletion strains, locus YEL061C, strain CIN8 (second series), stronger effect = lower value 0.977 | S. cerevisiae deletion strains, locus YER015W, strain faa2, stronger effect = lower value 0.981 | S. cerevisiae deletion strains, locus YER016W, strain bim1, stronger effect = lower value 0.99 | S. cerevisiae deletion strains, locus YER110C, stronger effect = lower value 0.978 | S. cerevisiae deletion strains, locus YER111C, strain swi4, stronger effect = lower value 0.976 | S. cerevisiae deletion strains, locus YER155C, strain BEM2 (second series), stronger effect = lower value 0.997 | S. cerevisiae deletion strains, locus YER155C, strain BEM2, stronger effect = lower value 1 | S. cerevisiae deletion strains, locus YER167W, strain BCK2, stronger effect = lower value 0.98 | S. cerevisiae deletion strains, locus YFR010W, strain ubp6, stronger effect = lower value 0.983 | S. cerevisiae deletion strains, locus YGL078C, strain dbp3, stronger effect = lower value 1 | S. cerevisiae deletion strains, locus YGL086W, strain mad1, stronger effect = lower value 0.996 | S. cerevisiae deletion strains, locus YGL167C, strain pmr1, stronger effect = lower value 0.995 | S. cerevisiae deletion strains, locus YGL173C, strain kem1, stronger effect = lower value 0.962 | S. cerevisiae deletion strains, locus YGL227W, strain vid30, stronger effect = lower value 0.986 | S. cerevisiae deletion strains, locus YGL240W, strain doc1, stronger effect = lower value 0.971 | S. cerevisiae deletion strains, locus YGL248W, strain PDE1, stronger effect = lower value 1.01 | S. cerevisiae deletion strains, locus YGL253W, strain hxk2, stronger effect = lower value 0.955 | S. cerevisiae deletion strains, locus YGR078C, strain PAC10, stronger effect = lower value 1.02 | S. cerevisiae deletion strains, locus YGR135W, strain pre9, stronger effect = lower value 1.06 | S. cerevisiae deletion strains, locus YGR252W, strain gcn5, stronger effect = lower value 1.07 | S. cerevisiae deletion strains, locus YHR013C, strain ard1, stronger effect = lower value 0.963 | S. cerevisiae deletion strains, locus YHR027C, strain rpn1, stronger effect = lower value 1 | S. cerevisiae deletion strains, locus YHR079C, strain IRE1 (second series), stronger effect = lower value 0.987 | S. cerevisiae deletion strains, locus YHR094C, strain hxt1, stronger effect = lower value 0.978 | S. cerevisiae deletion strains, locus YHR129C, strain ARP1, stronger effect = lower value 0.993 | S. cerevisiae deletion strains, locus YHR142W, strain chs7, stronger effect = lower value 0.98 | S. cerevisiae deletion strains, locus YHR200W, strain rpn10, stronger effect = lower value 0.983 | S. cerevisiae deletion strains, locus YIL066C, strain RNR3, stronger effect = lower value 0.965 | S. cerevisiae deletion strains, locus YIL073C, strain SPO22, stronger effect = lower value 0.997 | S. cerevisiae deletion strains, locus YIL125W, strain kgd1, stronger effect = lower value 0.946 | S. cerevisiae deletion strains, locus YIR030C, strain dcg1, stronger effect = lower value 0.985 | S. cerevisiae deletion strains, locus YJL092W, strain hpr5, stronger effect = lower value 0.984 | S. cerevisiae deletion strains, locus YJL095W, strain BCK1 (second series), stronger effect = lower value 1 | S. cerevisiae deletion strains, locus YJL095W, strain BCK1, stronger effect = lower value 1.05 | S. cerevisiae deletion strains, locus YJL115W, strain asf1, stronger effect = lower value 0.984 | S. cerevisiae deletion strains, locus YJL129C, strain trk1, stronger effect = lower value 0.979 | S. cerevisiae deletion strains, locus YJL134W, strain LCB3, stronger effect = lower value 0.987 | S. cerevisiae deletion strains, locus YJL154C, strain vps35, stronger effect = lower value 0.996 | S. cerevisiae deletion strains, locus YJL164C, strain tpk1, stronger effect = lower value 0.979 | S. cerevisiae deletion strains, locus YJL166W, strain qcr8, stronger effect = lower value 0.99 | S. cerevisiae deletion strains, locus YJL168C, strain set2, stronger effect = lower value 0.984 | S. cerevisiae deletion strains, locus YJL187C, strain SWE1 (second series), stronger effect = lower value 1.02 | S. cerevisiae deletion strains, locus YJL187C, strain SWE1, stronger effect = lower value 1 | S. cerevisiae deletion strains, locus YJR043C, strain POL32, stronger effect = lower value 0.963 | S. cerevisiae deletion strains, locus YKL009W, strain mrt4, stronger effect = lower value 0.988 | S. cerevisiae deletion strains, locus YKL068W, stronger effect = lower value 0.997 | S. cerevisiae deletion strains, locus YKL085W, strain MDH1 (second series), stronger effect = lower value 0.994 | S. cerevisiae deletion strains, locus YKL085W, strain MDH1, stronger effect = lower value 0.994 | S. cerevisiae deletion strains, locus YKL160W, strain elf1, stronger effect = lower value 1.02 | S. cerevisiae deletion strains, locus YKR001C, strain vps1, stronger effect = lower value 0.975 | S. cerevisiae deletion strains, locus YKR026C, strain gcn3, stronger effect = lower value 0.968 | S. cerevisiae deletion strains, locus YKR091W, strain srl3, stronger effect = lower value 0.983 | S. cerevisiae deletion strains, locus YLL001W, strain dnm1, stronger effect = lower value 0.984 | S. cerevisiae deletion strains, locus YLL026W, stronger effect = lower value 0.986 | S. cerevisiae deletion strains, locus YLL041C, strain sdh2, stronger effect = lower value 0.994 | S. cerevisiae deletion strains, locus YLR027C, strain aat2, stronger effect = lower value 0.993 | S. cerevisiae deletion strains, locus YLR039C, strain RIC1, stronger effect = lower value 1 | S. cerevisiae deletion strains, locus YLR058C, strain SHM2, stronger effect = lower value 0.982 | S. cerevisiae deletion strains, locus YLR102C, strain apc9, stronger effect = lower value 0.982 | S. cerevisiae deletion strains, locus YLR221C, strain rsa3, stronger effect = lower value 0.972 | S. cerevisiae deletion strains, locus YLR258W, strain gsy2, stronger effect = lower value 0.995 | S. cerevisiae deletion strains, locus YLR262C, strain YPT6 (second series), stronger effect = lower value 1 | S. cerevisiae deletion strains, locus YLR268W, strain sec22, stronger effect = lower value 0.976 | S. cerevisiae deletion strains, locus YLR320W, strain mms22, stronger effect = lower value 0.986 | S. cerevisiae deletion strains, locus YLR330W, strain CHS5, stronger effect = lower value 0.994 | S. cerevisiae deletion strains, locus YLR342W, strain FKS1, stronger effect = lower value 0.984 | S. cerevisiae deletion strains, locus YLR357W, strain rsc2, stronger effect = lower value 0.987 | S. cerevisiae deletion strains, locus YLR370C, strain arc18, stronger effect = lower value 0.994 | S. cerevisiae deletion strains, locus YLR371W, strain rom2, stronger effect = lower value 0.959 | S. cerevisiae deletion strains, locus YLR384C, strain iki3, stronger effect = lower value 0.994 | S. cerevisiae deletion strains, locus YLR418C, strain cdc73, stronger effect = lower value 1.03 | S. cerevisiae deletion strains, locus YML016C, strain PPZ1, stronger effect = lower value 0.968 | S. cerevisiae deletion strains, locus YML032C, strain rad52, stronger effect = lower value 0.963 | S. cerevisiae deletion strains, locus YML120C, strain ndi1, stronger effect = lower value 0.996 | S. cerevisiae deletion strains, locus YML124C, strain tub3, stronger effect = lower value 0.975 | S. cerevisiae deletion strains, locus YMR058W, strain fet3, stronger effect = lower value 0.989 | S. cerevisiae deletion strains, locus YMR078C, strain ctf18, stronger effect = lower value 0.988 | S. cerevisiae deletion strains, locus YMR125W, strain sto1, stronger effect = lower value 0.993 | S. cerevisiae deletion strains, locus YMR129W, stronger effect = lower value 1.01 | S. cerevisiae deletion strains, locus YMR205C, strain PFK2, stronger effect = lower value 0.967 | S. cerevisiae deletion strains, locus YMR223W, strain ubp8, stronger effect = lower value 1 | S. cerevisiae deletion strains, locus YMR231W, strain pep5, stronger effect = lower value 0.988 | S. cerevisiae deletion strains, locus YMR307W, strain GAS1, stronger effect = lower value 0.972 | S. cerevisiae deletion strains, locus YNL067W, strain RPL9B, stronger effect = lower value 1.02 | S. cerevisiae deletion strains, locus YNL071W, strain lat1, stronger effect = lower value 0.987 | S. cerevisiae deletion strains, locus YNL153C, strain GIM3, stronger effect = lower value 1.01 | S. cerevisiae deletion strains, locus YNL209W, strain ssb2, stronger effect = lower value 1 | S. cerevisiae deletion strains, locus YNL233W, strain BNI4, stronger effect = lower value 1.02 | S. cerevisiae deletion strains, locus YNL248C, strain rpa49, stronger effect = lower value 1.01 | S. cerevisiae deletion strains, locus YNL250W, strain rad50, stronger effect = lower value 1.02 | S. cerevisiae deletion strains, locus YNL271C, strain bni1, stronger effect = lower value 0.988 | S. cerevisiae deletion strains, locus YNL298W, strain CLA4, stronger effect = lower value 0.982 | S. cerevisiae deletion strains, locus YNL307C, strain MCK1, stronger effect = lower value 0.992 | S. cerevisiae deletion strains, locus YNL322C, strain KRE1 (second series), stronger effect = lower value 0.979 | S. cerevisiae deletion strains, locus YNL322C, strain KRE1, stronger effect = lower value 0.999 | S. cerevisiae deletion strains, locus YNR049C, strain mso1, stronger effect = lower value 0.994 | S. cerevisiae deletion strains, locus YNR052C, strain pop2, stronger effect = lower value 1.01 | S. cerevisiae deletion strains, locus YOL006C, strain TOP1, stronger effect = lower value 1.05 | S. cerevisiae deletion strains, locus YOL012C, strain htz1 0.767 | S. cerevisiae deletion strains, locus YOL147C, strain pex11, stronger effect = lower value 0.991 | S. cerevisiae deletion strains, locus YOR001W, strain rrp6, stronger effect = lower value 1.01 | S. cerevisiae deletion strains, locus YOR061W, strain CKA2, stronger effect = lower value 0.939 | S. cerevisiae deletion strains, locus YOR069W, strain VPS5, stronger effect = lower value 1 | S. cerevisiae deletion strains, locus YOR070C, strain gyp1, stronger effect = lower value 0.999 | S. cerevisiae deletion strains, locus YOR080W, strain dia2, stronger effect = lower value 0.989 | S. cerevisiae deletion strains, locus YOR083W, strain WHI5, stronger effect = lower value 1.02 | S. cerevisiae deletion strains, locus YOR106W, strain vam3, stronger effect = lower value 1 | S. cerevisiae deletion strains, locus YOR136W, strain idh2, stronger effect = lower value 0.993 | S. cerevisiae deletion strains, locus YOR144C, strain elg1, stronger effect = lower value 0.98 | S. cerevisiae deletion strains, locus YOR184W, strain ser1, stronger effect = lower value 0.967 | S. cerevisiae deletion strains, locus YOR265W, strain rbl2, stronger effect = lower value 0.999 | S. cerevisiae deletion strains, locus YOR270C, strain vph1, stronger effect = lower value 0.828 | S. cerevisiae deletion strains, locus YOR290C, strain snf2, stronger effect = lower value 0.923 | S. cerevisiae deletion strains, locus YOR316C, strain cot1, stronger effect = lower value 0.981 | S. cerevisiae deletion strains, locus YPL051W, strain arl3, stronger effect = lower value 1.03 | S. cerevisiae deletion strains, locus YPL055C, strain LGE1, stronger effect = lower value 0.957 | S. cerevisiae deletion strains, locus YPL078C, strain atp4, stronger effect = lower value 0.999 | S. cerevisiae deletion strains, locus YPL106C, strain sse1, stronger effect = lower value 1 | S. cerevisiae deletion strains, locus YPL240C, strain hsp82, stronger effect = lower value 1 | S. cerevisiae deletion strains, locus YPR119W, strain clb2, stronger effect = lower value 0.994 | S. cerevisiae deletion strains, locus YPR141C, strain kar3, stronger effect = lower value 0.982 | S. cerevisiae deletion strains, locus YPR163C, strain tif3, stronger effect = lower value 0.975 | S. cerevisiae deletion strains, locus YPR167C, strain met16, stronger effect = lower value 0.99 | S. cerevisiae deletion strains, strain wtn01, stronger effect = lower value 0.949 | S. cerevisiae strains, strain wild type, stronger effect = lower value 0.976
